The structures appear in SMILES notation. Several values for one entry are separate records, joined by “and”; a condition that tells them apart may be missing. Identical values can stand only once. About 83,000 compounds went through this panel and 20% of them were active in at least one assay; those are over-represented in the sample as a whole.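 Negative percent growth values reflect cell death: -40 means 40% of the cells present at the start died, and -100 means all died.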 Activity calls are given as the source filed them. Rule for the calls: active = growth percent below 10; inactive = the rest.

Assay in all cases: NCI-60 one-dose screen, 48 h (100 = growth as untreated, 0 = no growth, -100 = all killed)
Assay [1] deals with NCI-H226 lung. To be noted: 10 µM.
Assay [2] deals with NCI-H322M lung. To be noted: 10 µM.
Assay [3] concerns HOP-62 NSCLC. The following applies: 10 µM.
Assay [4] relates to NCI-H460 lung. To be noted: 10 µM.
Assay [5] relates to A549/ATCC NSCLC. The following applies: 10 µM.
Assay [6] relates to 786-0 renal. The following applies: 10 µM.
Assay [7] has as its system DU-145 prostate. The following applies: 10 µM.
Assay [8] deals with SF-268 CNS. The following applies: 10 µM.
The subject of assay [9] is SF-295 CNS. To be noted: 10 µM.
Assay [10] concerns SF-539 CNS. The following applies: 10 µM.
The test system of assay [11] is HCT-15 colon. The following applies: 10 µM.
Assay [12] relates to HT29 colon. The following applies: 10 µM.
For assay [13], the system named is SNB-75 CNS. The following applies: 10 µM.
Assay [14] deals with SNB-19 CNS. To be noted: 10 µM.
In assay [15] the test system is PC-3 prostate. To be noted: 10 µM.
The subject of assay [16] is EKVX NSCLC. The following applies: 10 µM.
The subject of assay [17] is UO-31 renal. To be noted: 10 µM.
Assay [18] concerns ACHN renal. The following applies: 10 µM.
In assay [19] the test system is HL-60(TB) leukemia. To be noted: 10 µM unless noted.
The subject of assay [20] is MOLT-4 leukemia. The following applies: 10 µM.

In the case of `C/C=C/CC(C)C(O)[C@H](NC(=O)[C@@H]1CCCN1C(=O)C(C)(C)NC(=O)CCCCCCCCC)C(=O)N[C@@](C)(CC)C(=O)N[C@@H](CCC(N)=O)C(=O)N[C@H](CCC(N)=O)C(=O)NC(C)(C)C(=O)N[C@@](C)(CC)C(=O)N[C@@H](CCC(N)=O)C(=O)N[C@H](CC(C)C)C(=O)N[C@H](CO)CC(C)C` (stereo not given in full), the growth in assay [1] is 99.5% (inactive) and -21.5% (active); in [2], 105% (inactive) and -23.7% (active); in assay [3], 104% (inactive) and -67.3% (active); in assay [4] it was 106% (inactive) and -77.3% (active); in [5] it was 103% (inactive) and 26.2% (inactive); in [6], 108% (inactive) and -81.9% (active). Also, the growth in assay [7] was 103% (inactive) and -72.3% (active); in [8], 104% (inactive) and -52.9% (active); in assay [9], 104% (inactive) and -83.9% (active); in assay [10] it was 100% (inactive) and -100% (active); in assay [11] it was 101% (inactive) and 20.9% (inactive); in [12], 116% (inactive) and 29.2% (inactive). Moreover, the growth in [13] was 96.1% (inactive) and -85.9% (active); in assay [14] it was 101% (inactive) and -98% (active); in assay [15] it was 97.3% (inactive) and -48.8% (active); in assay [16], 106% (inactive) and -68.1% (active); in assay [17], 85.2% (inactive) and -84.9% (active); in assay [18], 103% (inactive) and -7.13% (active). In addition, the growth in [19] was 100% (inactive) and -46.1% (active); in assay [20], 101% (inactive) and -14.5% (active).
For `O=C(CCCc1ccc(N(CCCl)CCCl)cc1)OCc1ccccc1`, the growth was 90.3% (inactive) in assay [1]; 103% (inactive) in [2]; 84.2% (inactive) in [3]; 53.1% (inactive) in assay [4]; 78.9% (inactive) in assay [5]; 99% (inactive) in assay [6]. In addition, the growth in assay [7] was 96.7% (inactive); in assay [8], 80.4% (inactive); in assay [9], 87.7% (inactive); in assay [10] it was 85.2% (inactive); in [11], 88.6% (inactive); in [12], 95.8% (inactive). Besides, the growth in [13] was 84.9% (inactive); in assay [14] it was 95.9% (inactive); in assay [15], 83.2% (inactive); in assay [16], 101% (inactive); in assay [17], 83.6% (inactive); in [18] it was 50.6% (inactive). The growth in assay [19] was 68.7% (inactive); in assay [20], 76.7% (inactive).
With `COc1cc2c(O[C@@H]3OC[C@H](O)[C@H](O)[C@H]3O)c3c(c(-c4ccc5c(c4)OCO5)c2cc1OC)C(=O)OC3`, the growth was 80.7% (inactive) in assay [1]; 82% (inactive) in [2]; 59.1% (inactive) in assay [3]; 71.9% (inactive) in [4]; 91% (inactive) in [5]; 78.9% (inactive) in [6]. For the same compound, the growth in assay [7] was 53.2% (inactive); in assay [8], 66.7% (inactive); in [9] it was 40.5% (inactive); in assay [10], 53.6% (inactive); in assay [11], 70.3% (inactive); in assay [12], 38.6% (inactive). For the same compound, the growth in assay [13] is 18% (inactive); in [14], 97% (inactive); in assay [15], 67.1% (inactive); in assay [16], 70% (inactive); in assay [17], 82.2% (inactive); in assay [18], 67.6% (inactive). The growth in assay [19] is 32.6% (inactive); in [20], 110% (inactive).
With `CC1=C2C(=C[C@@](C)(C=O)[C@@H]2O)C(=O)[C@](C)(O)C12CC2`, the growth is 46.1% (inactive) in assay [1]; 26.5% (inactive) in assay [2]; 8.06% (active) in [3]; 5.09% (active) in assay [4]; 8.13% (active) in [5]; 5.21% (active) in assay [6]. Moreover, the growth in assay [7] is 9.15% (active); in assay [8] it was 12.2% (inactive); in [9], 3.31% (active); in [10], -10.7% (active); in [11], 6.02% (active); in assay [12], 4.21% (active). Moreover, the growth is -3.53% (active) in assay [13]; 20.7% (inactive) in [14]; 6.53% (active) in assay [15]; 15% (inactive) in [16]; -13.3% (active) in assay [17]; -18.5% (active) in assay [18]. Further, the growth is -12% (active) in [19] and 16.5% (inactive) in [20].
For the compound `C[C@@H]1CCC/C=C/[C@H]2C[C@@H](O)C[C@@H]2[C@@H](O)/C=C/C(=O)O1`, the growth in [1] is 7.32% (active); in assay [2], 6.35% (active); in assay [3], 1.72% (active); in assay [4], 18.2% (inactive); in [5], 16.1% (inactive); in assay [6] it was -31.4% (active). Moreover, the growth in assay [7] is 28.4% (inactive); in assay [8] it was 17.6% (inactive); in [9], 21.6% (inactive); in [10] it was 31.7% (inactive); in assay [11], 11.2% (inactive); in assay [12] it was 0.531% (active). For the same compound, the growth is 47% (inactive) in [13]; 30.2% (inactive) in assay [14]; 19.5% (inactive) in [15]; 11.5% (inactive) in [16]; 6.57% (active) in assay [17]; 9.31% (active) in [18]. In addition, the growth in [19] is -22.7% (active); in assay [20] it was 1.42% (active).
With `COc1cccc2c1cc([N+](=O)[O-])c1c(C(=O)O)cc3c(c12)OCO3`, the growth is 104% (inactive) in [1]; 115% (inactive) in assay [2]; 113% (inactive) in assay [3]; 105% (inactive) in [4]; 100% (inactive) in assay [5]; 109% (inactive) in assay [6]. Moreover, the growth was 112% (inactive) in [7]; 108% (inactive) in [8]; 101% (inactive) in [9]; 106% (inactive) in assay [10]; 99.9% (inactive) in assay [11]; 0.133% (active) in [12]. In addition, the growth in assay [13] is 96.2% (inactive); in assay [14], 102% (inactive); in assay [15] it was 95.6% (inactive); in assay [16], 97% (inactive); in [17], 85.1% (inactive); in assay [18], 101% (inactive). In addition, the growth is 105% (inactive) in assay [19] and 99.6% (inactive) in assay [20].

Values taken from PubChem BioAssay (NCI).
